TRPV1 agonist: HTS Assay for Compounds that Act as Agonists of the Vanilloid Receptor 1 | Transient receptor potential cation channel subfamily V member 1 (Homo sapiens), Q8NER1 | TRPV1-expressing cells, Fluo-8 calcium influx, agonist mode | activation, % at 8.33 µM | 320,000 tested, 0.19% active | AID 540275, 2011; in the data active means activation above about 80%; inconclusive means between about 30% and that limit; further: 0% is about no effect
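Fluo-8 calcium influx in TRPV1-expressing cells, kinetic read (ex 480/em 520 nm). Compound added and read 3 min for agonist activity, followed by capsaicin at EC20 final and 2 min further read for enhancement.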
D1 antagonist: Antagonist of Human D 1 Dopamine Receptor: qHTS; D(1A) dopamine receptor (Homo sapiens), P21728; HEK293 TREx D1 cells, calcium flux, dopamine EC80; hits give low values; activity change, negative = inhibition, % at 10 µM; 360,000 tested, 3.2% active; AID 504652, 2011; in the data active means activity change below about -30%; further: on the % scale 0 is the no-effect control and ±100 the full control effect
Target sequence (P21728 whole entry, looked up): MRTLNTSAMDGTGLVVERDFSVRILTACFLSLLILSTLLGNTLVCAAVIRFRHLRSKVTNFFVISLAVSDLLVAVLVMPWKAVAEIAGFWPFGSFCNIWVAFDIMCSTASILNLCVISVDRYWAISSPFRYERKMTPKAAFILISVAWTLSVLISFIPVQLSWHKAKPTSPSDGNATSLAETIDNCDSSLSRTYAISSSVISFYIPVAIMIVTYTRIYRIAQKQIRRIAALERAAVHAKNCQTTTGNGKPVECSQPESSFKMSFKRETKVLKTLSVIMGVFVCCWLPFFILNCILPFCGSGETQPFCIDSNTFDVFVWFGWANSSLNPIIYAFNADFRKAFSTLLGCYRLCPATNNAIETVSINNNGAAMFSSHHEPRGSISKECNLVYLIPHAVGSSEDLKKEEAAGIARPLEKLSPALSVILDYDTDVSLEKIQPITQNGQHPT
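Kinetic fluorescence of a calcium dye serves as the read-out. D1-expressing Hek293 Trex cells, induced overnight at 30 C, are exposed to compound for 180 s before an EC80 dopamine addition, then read 180 s further.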
TRPV1 PAM: HTS Assay for Compounds that Act as Potentiators of the Vanilloid Receptor 1; Transient receptor potential cation channel subfamily V member 1 (Homo sapiens), Q8NER1; TRPV1-expressing cells, Fluo-8 calcium influx, capsaicin EC20 potentiation; potentiation, % at 8.33 µM; 320,000 tested, 0.02% active; AID 540277, 2011; in the data active means potentiation above about 80%; inconclusive means between about 30% and that limit; further: 0% is about no effect
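Fluo-8 calcium influx in TRPV1-expressing cells, kinetic read (ex 480/em 520 nm). Compound added and read 3 min for agonist activity, followed by capsaicin at EC20 final and 2 min further read for enhancement.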
D1 potentiator: Potentiators of Human D1 Dopamine Receptor: qHTS; D(1A) dopamine receptor (Homo sapiens), P21728; HEK293 TREx D1 cells, calcium flux, dopamine EC20 potentiation; potentiation, % at 10 µM; 360,000 tested, 0.036% active; AID 504651, 2011; in the data active means potentiation above about 30%; further: 0% is about no effect
D1 agonist: Allosteric Agonists of the Human D1 Dopamine Receptor: qHTS; activation, % at 2 µM; HEK293 T-REx D1 cells, calcium flux, agonist mode; AID 504660, 2011; 360,000 tested, 1% active; D(1A) dopamine receptor (Homo sapiens), P21728; in the data active means activation above about 30%; further: 0% is about no effect
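Tetracycline-induced HEK293 TREx D1 cells, force-coupled to calcium signalling, were dye-loaded with a no-wash calcium kit. Compound was pin-added after a 10 s baseline. Fluorescence was read kinetically at 1 cycle/s for 180 s, with calcium rises flagged as agonism.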
An asterisk follows results filed as active; ? = inconclusive; nt = not tested or not shown; ! = not active in a repeat. Most compounds without a hit are left out; they make up all but 4.2% or so of the library.

SMILES	TRPV1 agonist	D1 antagonist	TRPV1 PAM	D1 potentiator	D1 agonist
CCOc1cc(/C=N/O)ccc1OCc1ccc([N+](=O)[O-])cc1	-0.6	0.6	2.1	-0.1	1.1
Cc1ccccc1OCC(=O)OCC(=O)c1ccc[nH]1	6.3	-31.7*	-6.3	-5.9	2.1
O=c1[nH]c(=O)n(CCO)c2nnn(Cc3ccccc3)c12	-4.0	-31.2*	6.2	-9.2	2.7
CCc1ccc(OCc2cc(=O)n3cc(C)sc3n2)cc1	nt	2.0	nt	-4.0	1.3
COc1ccc(Br)cc1S(=O)(=O)N1CCN(S(=O)(=O)c2ccc3c(c2)OCCO3)CC1	nt	6.3	nt	1.6	1.8
O=C(CN1C2=NCCCN2c2ccccc21)c1cccc(Br)c1	-0.4	0.7	1.3	-7.5	38.0*
Cc1oc2ccc(O)c(CN3CCOCC3)c2c1C(=O)Nc1ccc(C(C)C)cc1	nt	1.2	nt	1.2	-0.6
COc1cc(OC)c(NS(=O)(=O)c2ccc3c(c2)NC(=O)CCS3)cc1Cl	nt	-38.2*	nt	1.9	14.7
CCOC(=O)/C=c1\s/c(=C\c2ccc3cc(OC)ccc3c2)c(=O)n1CC(=O)NCc1ccc2c(c1)OCO2	0.5	-18.5	14.8	-8.7	3.0
COc1ccc(OCC(=O)Nc2ccc(N3CCN(C(=O)c4ccco4)CC3)cc2)cc1	-1.0	-7.6	-3.9	-6.1	5.5
COc1ccccc1CNC(=O)C1CCN(c2nc3ccc(C)cc3[nH]2)CC1	nt	9.2	nt	0.1	0.7
Cc1ccc(NC(=O)C2CCN(S(=O)(=O)c3ccc4c(c3)oc(=O)n4C)CC2)cc1	-1.2	-12.3	2.0	-5.6	4.3
N#Cc1cccc(CN2CCC(=O)N([C@H](CO)Cc3ccccc3)CC2)c1	-0.1	-44.6*	-17.9	6.0	-0.7
O=C(NN1C(=O)/C(=C/c2ccc(O)c(O)c2)SC1=S)c1ccccc1	3.3	11.7	?	1.1	25.6
COc1ccc(-c2noc(CCC(=O)Nc3cccc(C)c3)n2)cc1	22.3	-44.6*	22.7	-4.0	6.5
CC(=O)COc1ccc2cc(-c3ccccc3)c(=O)oc2c1	9.3	-13.2	-2.2	-3.2	8.6
CCN1CCN(c2cc(C)c3cc(NC(=O)c4ccccc4F)ccc3n2)CC1	2.2	-4.6	-14.3	-0.3	-0.7
CCCSc1ncnc2c1c(-c1ccccc1)cn2-c1ccccc1OC	nt	3.2	nt	4.7	5.3
CCCN1C2CCCC1CC(NC(=O)c1ccc(Br)cc1)C2 (stereo not given)	0.8	-47.7*	-1.7	-5.7	4.5
CCOC(=O)c1c(-c2ccccc2)csc1NC(=O)/C(C#N)=C/c1ccc(OC)c(OC)c1	0.0	0.5	2.2	-4.2	8.5
COc1ccc(C2CC(=O)c3cc(-c4nc(-c5cccc([N+](=O)[O-])c5)cs4)c(=O)n(-c4ccccc4C)c3C2)cc1 (stereo not given)	nt	12.4	nt	-0.6	0.1
CS(=O)(=O)c1ncc(Cl)c(C(=O)N2CCN(c3cccc(Cl)c3)CC2)n1	4.2	-50.0*	3.7	1.4	14.4
O=c1c2c([N+](=O)[O-])cc([N+](=O)[O-])cc2sn1Cc1ccccc1	4.8	-29.2	5.0	-5.0	51.2*
CCc1cc(=O)oc2cc(C)cc(OCC(=O)N3CCC(C(=O)NC(C)C)(c4ccccc4)CC3)c12	-4.3	-37.5*	-5.6	-8.0	1.1
Cn1c(=O)[nH]c(=O)c2c1nc1n2CCN1c1ccccc1	nt	12.2	nt	-2.2	-0.1
SMILES	TRPV1 agonist	D1 antagonist	TRPV1 PAM	D1 potentiator	D1 agonist
N#CCN=C(c1ccccc1)c1ccccc1	4.0	-47.3*	2.7	1.8	-1.2
CC(C)NC(=O)C1CCN(C2CCN(C(=O)Cc3ccc4c(c3)OCO4)CC2)CC1	-1.7	-32.9*	3.7	-4.3	0.0
Cc1ccc(C(=O)NNC(=S)NC(=O)c2ccc(Cl)cc2Cl)cc1	20.9	4.4	-18.6	1.9	153.6*
Cc1c(-c2nsc(NC(=O)c3cccs3)n2)nnn1-c1ccc(F)cc1	nt	-10.0	nt	-1.6	8.0
O=C(COc1ccc(Cl)cc1)NCc1nnc(SCC(=O)NC2CCCCC2)o1	-1.8	-32.5*	12.6	-4.8	20.2
COc1ccccc1CNc1ncnc2sccc12	0.2	-30.8*	-1.6	-8.3	31.0*
COc1ccc(N2CCN(C(=O)C3CCN(Cc4nc(-c5ccc(Cl)cc5)oc4C)CC3)CC2)cc1	nt	10.2	nt	-2.4	4.1
Cc1cccc(C)c1NC(=O)c1c[nH]c2ccccc12	18.4	-48.4*	-3.4	-10.9	-0.3
O=C1/C(=C/c2ccccc2)Oc2cc(OC(=O)N3CCOCC3)ccc21	?	-28.0	-25.3	-4.8	8.4
O=C(NCCN1CCCCC1)c1ccc(Cn2c(SCc3ccc(F)cc3)nc3cccnc32)cc1	nt	-32.3*	nt	-0.1	-0.1
OC(COc1ccc(CNCCc2ccc(C(F)(F)F)cc2)cc1)CN1CCCCC1 (stereo not given)	11.3	-37.5*	-20.9	-3.0	34.5*
O=C(COC(=O)C1(c2ccc(F)cc2)CCCC1)NCc1ccc2c(c1)OCO2	?	-31.6*	-13.6	-10.0	10.1
Cc1cc2ccccc2n1CCNC(=O)c1ccc(S(=O)(=O)N2CCCCC2)cc1	-5.0	27.9	-11.4	2.6	60.8*
CN(C)c1ccc(/C=C2\CCC/C(=C\c3ccccc3)C2=O)cc1	11.6	-18.9	5.1	0.5	90.8*
COc1ccc(/C=C/c2nc(C#N)c(NCCc3ccccc3)o2)cc1OC	nt	-6.1	nt	-0.3	0.0
Nc1ccc(Oc2ccc3nc(-c4ccccc4)c(-c4ccccc4)nc3c2)cc1	8.9	1.8	6.3	2.6	1.1
COc1ccc(-c2nc(SCC(=O)N3CCC(C)CC3)n[nH]2)cc1	nt	1.6	nt	0.2	-1.6
COc1ccc(NC(=O)C2CCN(Cc3cnn(-c4ccccc4)c3-n3cccc3)CC2)cc1OC	3.2	-34.0*	-3.7	-5.7	35.3*
CC(C)c1ccc(S(=O)(=O)N2CCN(CCC(=O)Nc3ccc(N(C)C)cc3)CC2)cc1	-3.0	-80.6*	-4.2	-1.8	-0.2
CCOc1ccc2c(c1)c(=O)c(C(=O)c1ccc(CC)cc1)cn2CC(=O)Nc1ccccc1C	nt	-2.0	nt	-2.8	1.6
Cc1ccc(NC(=O)CS(=O)CC(=O)N(c2ccc(C)cc2)C(C)C(=O)NC2CCCCC2)cc1 (stereo not given)	-1.1	-6.6	1.1	-3.4	0.3
O=C(c1ccc(CSc2nc3ccncc3n2Cc2ccccc2F)cc1)N1CCCCC1	nt	3.5	nt	0.1	-0.9
O=C(NCc1ccccn1)C1CCC(CNS(=O)(=O)c2cccc3nsnc23)CC1 (stereo not given)	0.0	22.3	21.2	-2.2	6.9
CCOC(=O)C1=C(CS(=O)(=O)c2ccc(C)cc2)NC(=O)NC1c1ccc(C(C)C)cc1 (stereo not given)	nt	30.8	nt	1.8	5.7

Assay outcomes: PubChem BioAssay, National Center for Advancing Translational Sciences (NCATS)
